FLuc modulator – qHTS profiling assay for firefly luciferase inhibitor/activator using purifed enzyme and Km concentrations of substrates (counterscreen for miR-21 project) | Luciferin 4-monooxygenase (Photinus pyralis), P08659 | purified FLuc, Km substrates, luminescence inhibition | Potency, µM (highest dose often 57.5 µM), without a hit: at the highest dose activity change, negative = inhibition, most hits filed as inhibitors | hit rate 6.9% among 360,000 | AID 588342, 2011;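 note: plate controls were vehicle for no effect and reference inhibitor for full effect; nearly all actives have a fitted effect of over 55% in size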
Target sequence (P08659 whole entry, looked up): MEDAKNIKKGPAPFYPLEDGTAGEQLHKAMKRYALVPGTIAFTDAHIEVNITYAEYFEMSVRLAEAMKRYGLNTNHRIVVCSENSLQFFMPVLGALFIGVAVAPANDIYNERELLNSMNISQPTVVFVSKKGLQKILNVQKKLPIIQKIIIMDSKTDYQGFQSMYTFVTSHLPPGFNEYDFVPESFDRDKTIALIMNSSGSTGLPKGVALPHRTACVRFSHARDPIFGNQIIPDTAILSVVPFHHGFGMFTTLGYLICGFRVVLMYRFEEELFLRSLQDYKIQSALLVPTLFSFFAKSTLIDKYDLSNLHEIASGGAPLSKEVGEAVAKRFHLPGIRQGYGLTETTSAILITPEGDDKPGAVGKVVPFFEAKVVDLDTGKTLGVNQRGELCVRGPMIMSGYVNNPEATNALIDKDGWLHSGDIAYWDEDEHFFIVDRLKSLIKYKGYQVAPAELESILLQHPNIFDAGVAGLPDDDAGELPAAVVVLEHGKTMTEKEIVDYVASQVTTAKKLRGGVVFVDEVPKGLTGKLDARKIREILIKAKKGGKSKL
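Purified P. pyralis luciferase (10nM final) with 10uM D-luciferin and 10uM ATP (Km levels) in 50mM Tris acetate pH 7.5, 10mM Mg acetate, 0.01% Tween-20, 0.05% BSA; qHTS 6-point titration, ~60 µM downward; luminescence read.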
SMN2 splice up – qHTS Assay for Enhancers of SMN2 Splice Variant Expression. Potency, µM (doses to about 46.1 µM), for the others: top-dose activity change, positive = activation, actives largely listed as activators. hit rate 2.8% among 210,000. HEK293 SMN2-luciferase splicing reporter, luminescence, 30-36 h; note: % of control where 0% means no effect; nearly all actives have a fitted effect of over 55% in size
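HEK293 cells carry an SMN2 minigene-luciferase reporter in which exon 7 inclusion puts luciferase in frame. Cells were seeded at 2000 cells/well, attached for 10-12 hours, then exposed to compounds for 30-36 hours at 37C before ONE-Glo luminescence.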
NPC1 promoter act – qHTS Assay for NPC1 Promoter Activators; Huh7 NPC1 promoter luciferase reporter, 24 h; hit rate 2.4% among 320,000; Potency, µM (doses to about 9.22 µM), for the others: at the top dose activation, hits mostly activators; AID 485313, 2010; note: % of control where 0% means no effect; nearly all actives have a fitted effect of over 60% in size
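Huh7 reporter cells (NPC1 promoter driving luciferase) are dosed with compound for 24 h at 37 °C, 5% CO2; luciferase detection reagent is then added and luminescence measured after 10 min at ambient temperature.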
ELG1 genotox – qHTS screen for small molecules that induce genotoxicity in human embryonic kidney (HEK293T) cells expressing luciferase-tagged ELG1; HEK293T ELG1-luciferase reporter, luminescence, 16 h; Potency, µM (top dose mostly 46 µM), without a hit: at the top dose activity change, positive = activation, usual class: activators; hit rate 1.3% among 330,000; AID 504466, 2011; note: % of control where 0% means no effect; nearly all actives have a fitted effect of over 60% in size
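Luminescence read-out: rising ELG1-luciferase signal, reflecting elevated ELG1 protein under genetic stress, flags genotoxic compounds. Cells were treated for 16 hr at 37 °C before ONE-Glo detection.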
Rab9 promoter act – qHTS Assay for Rab9 Promoter Activators | Huh7 Rab9 promoter-luciferase reporter, luminescence, 24 h | Potency, µM (doses to about 9.22 µM), for the others: top-dose activation, negative = inhibition, most hits filed as activators | hit rate 2.8% among 320,000 | AID 485297, 2010; note: % of control where 0% means no effect; nearly all actives have a fitted effect of over 60% in size
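Luminescence from Amplite-detected luciferase (10 minutes, ambient) reports Rab9 promoter activation. Before that, stable Rab9-luciferase Huh7 cells (1500/well, reduced-serum OP-MEM I plus 10% FBS) were exposed to compound for 24 hours at 37C.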
ELG1 repair inh – qHTS screen for small molecules that inhibit ELG1-dependent DNA repair in human embryonic kidney (HEK293T) cells expressing luciferase-tagged ELG1; HEK293T ELG1-luciferase reporter, luminescence, 16 h; DNA damage induced by 5-fluorouridine; Potency, µM (top dose mostly 46.1 µM), for the others: at the highest dose activity change, negative = inhibition, actives largely listed as inhibitors; hit rate 2.3% among 330,000; note: % is set by controls: 0 for no effect and ±100 for the full control effect; nearly all actives have a fitted effect of over 55% in size
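Luminescence from the luciferase reporter, measured 30 min after ONE-Glo reagent at room temperature, was the read-out. Beforehand, 2,000 cells per well were exposed for 16 hr at 37 °C to 5-fluorouridine together with compound or vehicle.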
An asterisk follows results filed as active; [ ] = remark or other dose. Only some compounds are listed: those with a hit (about 9.2% of all), similar ones and a draw of the others. Calls come from the whole dose curve; as a rule, active = well fitted curve in the direction sought with a large enough effect; inconclusive = small, poorly fitted or top-dose-only effect, or another doubt; inactive = no such curve, though single readings can be large; an effect the other way counts as inactive or inconclusive. Potency is the fitted concentration of half-maximal effect.

Results for CCCN1CCN(CCCNC(=O)Cn2c(-c3cccs3)cc3ccccc32)CC1 ?
FLuc modulator: -3%

What do the screens show for `CC(=O)c1ccc(-c2csc(N3CCC(C(N)=O)CC3)n2)cc1`?
FLuc modulator: inconclusive; NPC1 promoter act: 20%; ELG1 genotox: 8%; Rab9 promoter act: 22%; ELG1 repair inh: inconclusive

Results for O=c1c2sc(-c3ccccc3)cc2nc2n1CCCCC2 ?
FLuc modulator: 2.1µM*; NPC1 promoter act: 1.4µM*; ELG1 genotox: inconclusive; Rab9 promoter act: 0.56µM*; ELG1 repair inh: inconclusive

How did CCOC(=O)c1c(C)[nH]c(C)c1C(=O)COC(=O)CSc1ccc(C)cc1 do in these assays?
ELG1 genotox: 2%; ELG1 repair inh: -6%

What do the screens show for `Cc1nc(SCC(=O)Nc2ccc(C)c(Cl)c2)cc(-c2ccccc2)n1`?
FLuc modulator: -2%

Results for O=C(Cn1c(SCc2ccc(F)cc2)nc2cccnc21)Nc1ccccc1F ?
FLuc modulator: 9.5µM*

Results for Cc1ccc[n+](CC(=O)Nc2cccc(Cl)c2)c1 ?
FLuc modulator: 2%; NPC1 promoter act: -4%; ELG1 genotox: -2%; Rab9 promoter act: 11%; ELG1 repair inh: 0%

Results for O=C(c1ccccc1)c1ccc2c(c1)OCCCO2 ?
FLuc modulator: 8.5µM*; NPC1 promoter act: 1.8µM*; ELG1 genotox: inconclusive; Rab9 promoter act: 1.4µM*; ELG1 repair inh: inconclusive

How did c1coc(-c2nc3nc4ccccc4nc3n2-c2ccc3c(c2)OCCO3)c1 do in these assays?
FLuc modulator: 3.8µM*; SMN2 splice up: -20%; NPC1 promoter act: 2%; ELG1 genotox: -6%; Rab9 promoter act: 15%; ELG1 repair inh: 16µM*

Results for Fc1cccc(F)c1CSc1nc2ccccc2[nH]1 ?
FLuc modulator: inconclusive; SMN2 splice up: 10µM*; NPC1 promoter act: 1.4µM*; ELG1 genotox: inconclusive; Rab9 promoter act: 1µM*; ELG1 repair inh: inconclusive

Results for COc1ccccc1C(=O)C1CCCN(C(=O)c2ccccc2Cl)C1 (stereo unspecified) ?
FLuc modulator: 0%; NPC1 promoter act: 2%; ELG1 genotox: -7%; Rab9 promoter act: -2%; ELG1 repair inh: -2%

Results for Cc1ccc(-c2nc3ccccc3[nH]2)cn1 ?
FLuc modulator: 15µM*; NPC1 promoter act: inconclusive; ELG1 genotox: inconclusive; Rab9 promoter act: inconclusive; ELG1 repair inh: inconclusive

How did N#CC1(c2ccc(NC(=O)c3ccccc3)cc2)CCCC1 do in these assays?
FLuc modulator: 1.3µM*; SMN2 splice up: 14µM*; NPC1 promoter act: 0.28µM*; ELG1 genotox: inconclusive; Rab9 promoter act: 0.4µM*; ELG1 repair inh: inconclusive

Results for COc1cccc(/C=C/C(=O)Nc2cccc(C(C)=O)c2)c1OC ?
FLuc modulator: 3µM*; SMN2 splice up: 18µM*; NPC1 promoter act: 3.2µM*; ELG1 genotox: 2%; Rab9 promoter act: 2.8µM*; ELG1 repair inh: inconclusive

Results for COC(=O)c1cc2oc(C)cc2n1CC(=O)N1CCCc2ccccc21 ?
FLuc modulator: -2%; SMN2 splice up: -10%; NPC1 promoter act: -3%; ELG1 genotox: 1%; Rab9 promoter act: -1%; ELG1 repair inh: -18%

Results for Cc1ccc2c(Cl)c(C(=O)Nc3cccnc3)sc2c1 ?
FLuc modulator: 1.9µM*; SMN2 splice up: inconclusive; NPC1 promoter act: 2.8µM*; ELG1 genotox: 0%; Rab9 promoter act: 4µM*; ELG1 repair inh: 8.2µM*

Results for CCCNc1ncccc1C(N)=O ?
FLuc modulator: -1%; SMN2 splice up: -10%; NPC1 promoter act: 5%; ELG1 genotox: -1%; Rab9 promoter act: 1%; ELG1 repair inh: inconclusive

What do the screens show for `CC(C)OP(=O)(OC(C)C)/C(C=O)=N\Nc1ccc([N+](=O)[O-])cc1`?
FLuc modulator: 5%; NPC1 promoter act: -3%; ELG1 genotox: -13%; Rab9 promoter act: 0%; ELG1 repair inh: 23µM*

Results for O=C(Cc1n[nH]c(=O)c2ccccc12)OCC(=O)c1ccc2c(c1)OCCO2 ?
FLuc modulator: 13µM*; SMN2 splice up: -19%; NPC1 promoter act: -8%; ELG1 genotox: inconclusive; Rab9 promoter act: -10%; ELG1 repair inh: inconclusive

What do the screens show for `CC(C)(C)OC(=O)NCCC(=O)N/N=C/c1cccc2cccnc12`?
FLuc modulator: -2%; NPC1 promoter act: -1%; ELG1 genotox: -4%; Rab9 promoter act: -4%; ELG1 repair inh: inconclusive

What do the screens show for `CC(C)c1ccc(/C=C2\SC(=S)N(CCC(=O)N3CCCCC3CCO)C2=O)cc1` (stereo unspecified)?
FLuc modulator: 3.4µM*; NPC1 promoter act: -24%; ELG1 genotox: -14%; Rab9 promoter act: -31%; ELG1 repair inh: inconclusive

What do the screens show for `CSc1ncccc1C(=O)Nc1cc(C)ccn1`?
FLuc modulator: 2%; NPC1 promoter act: 5%; ELG1 genotox: 5%; Rab9 promoter act: 5%; ELG1 repair inh: 14%

How did COc1cccc(-c2nc(-c3ccc(NC(=O)Cc4ccccc4OC)cc3)no2)c1 do in these assays?
FLuc modulator: inconclusive; SMN2 splice up: 15%; NPC1 promoter act: 0%; ELG1 genotox: -18%; Rab9 promoter act: -6%; ELG1 repair inh: inconclusive

What do the screens show for `Cc1ccc2oc(-c3cc(NC(=O)/C=C/c4ccco4)ccc3Cl)nc2c1`?
FLuc modulator: inconclusive; SMN2 splice up: -5%

How did O=C(O)c1sc2cccc(Cl)c2c1Cl do in these assays?
FLuc modulator: 5.4µM*; NPC1 promoter act: 0%; ELG1 genotox: -1%; Rab9 promoter act: 2%; ELG1 repair inh: inconclusive

How did COc1ccccc1C(=O)Nc1ccc2c(c1)nc1n2CCN(Cc2ccccc2)C1 do in these assays?
FLuc modulator: inconclusive; SMN2 splice up: -5%; NPC1 promoter act: -3%; ELG1 genotox: -3%; Rab9 promoter act: -4%; ELG1 repair inh: inconclusive

What do the screens show for `CC(=O)Nc1ccc(NC(=O)CN2CCN(c3ccccn3)CC2)cc1`?
FLuc modulator: 0%; NPC1 promoter act: -2%; ELG1 genotox: 0%; Rab9 promoter act: -1%; ELG1 repair inh: 15%

How did COCCOC(=O)N/C=C\c1nc2ccccc2c(=O)[nH]1 do in these assays?
FLuc modulator: inconclusive; SMN2 splice up: 18%; NPC1 promoter act: -7%; ELG1 genotox: 6%; Rab9 promoter act: 0%; ELG1 repair inh: 5%

Bioassay records as filed in PubChem BioAssay.
